The nature of test [1]: qHTS assay to identify small molecule agonists of the constitutive androstane receptor (CAR) signaling pathway - cell viability counter screen (AID 1224836). Note: nearly all actives have a fitted effect of over 45% in size. Note: potency is the fitted concentration of half-maximal effect. A digest of the protocol: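 Counter screen multiplexed with the CAR reporter readout: HepG2 cells co-transfected with hCAR and the CYP2B6-2.2kb construct receive a 15-concentration compound series and 0.75 uM PK11195 (final), then CellTiter-Fluor fluorescence is read after 23 h.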
Background: qHTS replaces the single test concentration by a dilution series.

Test [2] can be described thus: qHTS assay to identify small molecule antagonists of the constitutive androstane receptor (CAR) signaling pathway - cell viability counter screen (AID 1224837). Note: nearly all actives have a fitted effect of over 45% in size. Note: potency is the fitted concentration of half-maximal effect. A digest of the protocol:
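To flag cytotoxic false antagonists, HepG2 hCAR/CYP2B6-2.2kb cells were treated 23 hr with 15-concentration compound series and 50 nM CITCO at 37 C/5% CO2; CellTiter-Fluor fluorescence was the measured end point.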

Test [3] deals with Nuclear receptor subfamily 1 group I member 3 (Homo sapiens) (UniProt Q14994). The test can be described thus: qHTS assay to identify small molecule antagonists of the constitutive androstane receptor (CAR) signaling pathway (AID 1224838).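 Note: HepG2 cells stably expressing hCAR with CYP2B6 luciferase reporter stimulated by CITCO; nearly all actives have a fitted effect of over 40% in size.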 Note: potency is the fitted concentration of half-maximal effect. A digest of the protocol:
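Human hepatoma HepG2 cells expressing hCAR and a CYP2B6 promoter (2.2 kb) luciferase construct; compound titration (15 points) with 50 nM CITCO final, 24 h at 37 C/5% CO2; luminescence via ONE-Glo after 30 min at room temperature.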

Test [4] has the same target. As to the kind of experiment: qHTS assay to identify small molecule agonists of the constitutive androstane receptor (CAR) signaling pathway (AID 1224839). Note: nearly all actives have a fitted effect of over 15% in size. A digest of the protocol:
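A 15-concentration quantitative screen uses HepG2 cells co-transfected stably with human CAR and CYP2B6-2.2kb reporter. Treatment lasts 24 h with 0.75 uM PK11195 final present; ONE-Glo luminescence is the signal.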

A short description of test [5]: qHTS assay to identify small molecule antagonists of the estrogen related receptor signaling pathway with the pleiotropic PPARgamma coactivator (PGC) from Tox21 10K library - cell viability counter screen (AID 1224840; active = well fitted cell-killing curve with a large enough effect in the repeat runs, not every such curve was filed as active; note: nearly all actives have a fitted effect of over 40% in size). A digest of the protocol: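 Seeded PGC/ERR cells (2,000/well, 6 h, 37 C/5% CO2) get compound by pin tool; 17.5 h incubation at 37 C; CellTiter-Fluor added, 30 min, fluorescence measured.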

Test [6] can be described thus: qHTS assay to identify small molecule agonists of the hypoxia (HIF-1) signaling pathway - cell viability counter screen (AID 1224844; calls by dose curve; note: nearly all actives have a fitted effect of over 50% in size; note: potency is the fitted concentration of half-maximal effect). A digest of the protocol: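 HRE-bla ME-180; 0.5% dFBS; cpd 17 h, 37C, 5% CO2; CellTiter-Glo lum., 30 min RT, post-FRET read, same wells.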
Test [7] can be described thus: qHTS assay to identify small molecule agonists of H2AX (AID 1224845; active = well fitted activation curve with a large enough effect in the signal ratio in the repeat runs, not every such curve was filed as active; the % refers to the signal ratio). A digest of the protocol: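 Wild-type CHO-K1 cells plated overnight, then exposed 3 hr at 37C to compounds at 15 concentrations (0.76% DMSO). Lysed, then HTRF anti-pH2AX(S139)-cryptate/anti-H2AX-d2 detection after 24 hr at room temperature; emissions 665 and 620 nm.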
A short description of test [8]: qHTS assay to identify small molecule agonists of H2AX - cell viability counter screen (AID 1224847; calls by dose curve; note: nearly all actives have a fitted effect of over 30% in size; note: potency is the fitted concentration of half-maximal effect; for activity change, negative = cytotoxicity: top concentration of the series differs between compounds). A digest of the protocol: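 We seed wild-type CHO-K1 cells overnight, treat them for 3 hr at 37C with compounds in 15-concentration series, and quantify remaining viability by CellTiter-Glo luminescence.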
Test [9] in a line: qHTS RealTime-Glo MT Cell Viability Assay in HepG2 cells - 24 hour (AID 1224867). Note: nearly all actives have a fitted effect of over 50% in size. Note: potency is the fitted concentration of half-maximal effect. A digest of the protocol:
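HepG2 cells were seeded at 600 cells/well together with NanoLuc luciferase and a cell-permeant prosubstrate, preincubated 5 h at 37 C/5% CO2, then pin-dosed with compounds in DMSO. Nonlytic luminescence from viable cells was read at each time point.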

Test [10] can be described thus: qHTS RealTime-Glo MT Cell Viability Assay in HEK293 cells - 32 hour (AID 1224868). For activity change, negative = cytotoxic: top concentration of the series differs between compounds. Note: nearly all actives have a fitted effect of over 50% in size. Note: potency is the fitted concentration of half-maximal effect. A digest of the protocol:
(§1)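 HEK293 cells were seeded at 600 cells/well together with NanoLuc luciferase and cell-permeant prosubstrate, preincubated 5 h at 37 C/5% CO2, then given compound in DMSO by pintool. Luminescence from viable-cell prosubstrate reduction was read repeatedly over 40 h.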

Test [11] can be described thus: A CellTox Green Cytotoxicity Assay to monitor cytotoxicity in HEK293 cells - 0 hour (AID 1224869). Note: nearly all actives have a fitted effect of over 50% in size. A digest of the protocol: (§2)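 Tox21 screen in HEK293: membrane-impermeant cyanine dye fluoresces on binding dead-cell DNA; compound pinned 5 h post-seeding, plates held at 37 C, signal read repeatedly through 40 h.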
Test [12] is described as follows: A CellTox Green Cytotoxicity Assay to monitor cytotoxicity in HEK293 cells - 40 hour (AID 1224871). Note: nearly all actives have a fitted effect of over 45% in size. Note: potency is the fitted concentration of half-maximal effect. A digest of the protocol: as §2
Test [13] can be described thus: qHTS RealTime-Glo MT Cell Viability Assay in HEK293 cells - 16 hour (AID 1224872). For activity change, negative = cytotoxicity: top concentration of the series differs between compounds. Note: nearly all actives have a fitted effect of over 50% in size. Note: potency is the fitted concentration of half-maximal effect. A digest of the protocol:
as §1

The target in test [14] is Thyrotropin receptor (Homo sapiens) (UniProt P16473). As to the kind of experiment: qHTS assay to identify small molecule agonists of the thyroid stimulating hormone receptor (TSHR) signaling pathway (AID 1224843; calls by dose curve; note: nearly all actives have a fitted effect of over 45% in size; note: potency is the fitted concentration of half-maximal effect). A digest of the protocol: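 Using 15 concentrations per compound in triplicate, cAMP production was monitored in TSHR-HEK293 cells after 30 min compound incubation at RT; HTRF reagents followed, with fluorescence intensity recorded after 1 h.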

Test [15] is described as follows: qHTS assay to identify small molecule agonists of the hypoxia (HIF-1) signaling pathway (AID 1224846; active = well fitted activation curve with a large enough effect in the signal ratio in the repeat runs, not every such curve was filed as active; the % refers to the signal ratio). A digest of the protocol:
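Reporter induction in HRE-bla ME-180 cells is taken as agonism: cells sit 5 hrs after plating, receive compounds or DMSO only, incubate 17 hrs at 37C under 5% CO2, and are loaded with CCF4-AM for beta-lactamase FRET measurement.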

The nature of test [16]: qHTS RealTime-Glo MT Cell Viability Assay in HepG2 cells - 40 hour (AID 1224870). Note: nearly all actives have a fitted effect of over 50% in size. Note: potency is the fitted concentration of half-maximal effect. A digest of the protocol:
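HepG2 cells mixed with RealTime-Glo MT reagents (NanoLuc plus cell-permeant prosubstrate) were seeded at 600 cells/well, incubated 5 h at 37 C/5% CO2, then pinned with compounds in DMSO; nonlytic luminescence tracked viability during 40 h treatment.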

The nature of test [17]: qHTS assay to identify small molecule antagonists of the estrogen related receptor signaling pathway with the pleiotropic PPARgamma coactivator (PGC) from Tox21 10K library (AID 1224841; call rule not given here; note: potency is the fitted concentration of half-maximal effect). A digest of the protocol:
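Test chemicals dissolved in DMSO were applied to pre-incubated (6 h) PGC/ERR cells at 2,000 cells/well for an 18 h, 37 C treatment; reporter luminescence was then read using One-Glo.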

Test [18] can be described thus: qHTS assay to identify small molecule agonists of the estrogen related receptor signaling pathway with the pleiotropic PPARgamma coactivator (PGC) from Tox21 10K library (AID 1224842). Note: nearly all actives have a fitted effect of over 15% in size. A digest of the protocol:
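PGC/ERR reporter cells (NTP line) were seeded 2,000 per well, rested 6 h at 37 C/5% CO2, then pin-dosed with compounds in DMSO for 18 h at 37 C; luciferase read by One-Glo luminescence after 30 min at room temperature.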

Test [19] is described as follows: qHTS assay to identify small molecule antagonists of the estrogen related receptor (ERR) signaling pathway from Tox21 library (AID 1224848). Note: nearly all actives have a fitted effect of over 50% in size. A digest of the protocol:
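Tox21 10K compounds in DMSO tested for ERR pathway antagonism in NTP's ERR cell line; 18 h, 37 C exposure; ONE-Glo luminescence.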

Test [20] in a line: qHTS assay to identify small molecule agonists of the estrogen related receptor (ERR) signaling pathway from Tox21 library (AID 1224849; calls by dose curve; note: nearly all actives have a fitted effect of over 15% in size). The settings on record: ERR reporter cell line, ONE-Glo luciferase, 18 h; at 92.4 µM (top of the series) unless noted. A digest of the protocol: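 Tox21 compounds tested for ERR agonism in an NTP reporter cell line: 18 h treatment at 37 C, then ONE-Glo luminescence.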

Eight molecules from PubChem BioAssay (Tox21) can be followed below.

“And” between values parts separate entries of the source, which are not always exact repeats. Identical values can stand only once. Results filed as inconclusive are left out. Some structures have more than one record in an assay (separate samples or runs), and their calls can disagree. The source made the active and inactive calls. Unless noted, calls come from the whole dose curve; as a rule, active = well fitted curve in the direction sought with a large enough effect in the repeat runs; inconclusive = weak or mixed curves; inactive = no such curve, though single readings can be large; an effect the other way counts as inactive or inconclusive.
% is set by controls: 0 for no effect and ±100 for the full control effect.

Chain of Nuclear receptor subfamily 1 group I member 3 (Homo sapiens) (Q14994 whole entry, looked up): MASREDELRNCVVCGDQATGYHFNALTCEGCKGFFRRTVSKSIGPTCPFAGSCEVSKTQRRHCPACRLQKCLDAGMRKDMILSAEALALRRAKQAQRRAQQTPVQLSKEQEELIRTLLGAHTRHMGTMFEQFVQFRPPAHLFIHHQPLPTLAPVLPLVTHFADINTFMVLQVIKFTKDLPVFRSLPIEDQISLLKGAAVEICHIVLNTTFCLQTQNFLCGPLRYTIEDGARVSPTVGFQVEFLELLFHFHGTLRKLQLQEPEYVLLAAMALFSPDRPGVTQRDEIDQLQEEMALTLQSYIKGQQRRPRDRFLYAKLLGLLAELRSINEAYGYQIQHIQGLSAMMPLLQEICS
Chain of Thyrotropin receptor (Homo sapiens) (P16473 whole entry, looked up): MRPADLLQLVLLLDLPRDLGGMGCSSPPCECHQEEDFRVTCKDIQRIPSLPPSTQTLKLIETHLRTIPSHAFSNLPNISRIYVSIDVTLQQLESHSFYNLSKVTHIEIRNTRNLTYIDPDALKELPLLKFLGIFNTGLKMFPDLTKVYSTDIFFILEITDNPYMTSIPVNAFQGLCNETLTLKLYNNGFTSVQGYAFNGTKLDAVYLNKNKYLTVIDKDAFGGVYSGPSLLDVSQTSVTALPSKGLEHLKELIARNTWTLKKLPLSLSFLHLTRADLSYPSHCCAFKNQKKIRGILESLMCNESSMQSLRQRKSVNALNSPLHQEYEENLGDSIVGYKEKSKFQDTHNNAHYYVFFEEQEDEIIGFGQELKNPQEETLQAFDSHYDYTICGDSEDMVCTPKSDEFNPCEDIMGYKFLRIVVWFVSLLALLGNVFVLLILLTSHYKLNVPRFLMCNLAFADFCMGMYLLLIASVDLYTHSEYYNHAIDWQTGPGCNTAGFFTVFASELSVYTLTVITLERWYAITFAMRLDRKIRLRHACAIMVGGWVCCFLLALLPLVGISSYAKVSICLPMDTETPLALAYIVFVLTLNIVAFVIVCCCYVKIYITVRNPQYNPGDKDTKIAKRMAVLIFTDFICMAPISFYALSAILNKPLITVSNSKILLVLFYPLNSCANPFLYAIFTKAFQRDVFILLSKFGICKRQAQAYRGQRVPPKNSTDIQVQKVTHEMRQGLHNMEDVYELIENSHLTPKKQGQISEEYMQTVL

`CCCCCCCOC(=O)c1ccc(O)cc1`: the Potency result in test [1], in test [2], in [3], in test [4], in test [5] and in test [7] was “inactive” throughout. For the same molecule, the Potency entry in test [9] and in test [11] was “inactive” throughout. Also, the Potency in test [6] is 55 µM (active); in test [8], 101 µM (active); in test [10], 24.6 µM (active) and 21.9 µM (active); in test [12] it was “inactive and 24.5 µM (active)”; in test [13], 24.6 µM (active) and 21.9 µM (active).

For the molecule `O=S(O)O`, the viability change, negative = cytotoxic in test [1] is 7.71% [at 19 µM] (inactive); in [5] it was -6.77% [at 19 µM] (inactive). Moreover, the activity change, negative = cytotoxicity was -3.41% [at 19 µM] (inactive) in [2]; 0.552% [at 15.8 µM] (inactive) in test [6]; 3.26% [at 31.6 µM] (inactive) in [8]; 3.99% [at 15.8 µM] (inactive) in test [9]; 5.35% [at 15.8 µM] (inactive) in test [13]. Moreover, the activity, negative = inhibition in test [3] is -9.95% [at 19 µM] (inactive). In addition, the activation in [4] was -1.32% [at 19 µM] (inactive); in test [14], 2.79% [at 19 µM] (inactive); in test [15] it was -0.609% [at 15.8 µM] (inactive). Further, the activity change, negative = cytotoxic was 13.4% [at 15.8 µM] (inactive) in test [10] and -0.0421% [at 15.8 µM] (inactive) in [16]. For the same molecule, the cytotoxicity in test [11] is -3.65% [at 15.8 µM] (inactive). The cytotoxicity increase in [12] is -2.31% [at 15.8 µM] (inactive).

With `COc1cc(C(C)C)c2c(c1)S(=O)(=O)N(COc1cc(=O)n3cccc(OCCN4CCCCC4)c3n1)C2=O`, the viability change, negative = cytotoxic in test [1] is -20.4% [at 19 µM] (inactive); in test [5], -15.4% [at 19 µM] (inactive). For the same molecule, the activity change, negative = cytotoxicity was -19.6% [at 19 µM] (inactive) in test [2], -17% [at 15.8 µM] (inactive) in test [6], -8.66% [at 15.8 µM] (inactive) in test [9] and 3.24% [at 15.8 µM] (inactive) in test [13]. For the same molecule, the activity, negative = inhibition in test [3] was -19.4% [at 19 µM] (inactive). For the same molecule, the activation in test [4] was -2.29% [at 19 µM] (inactive); in test [14], -0.216% [at 19 µM] (inactive). The Potency in test [8] is 24 µM (active). Further, in test [11], the cytotoxicity is -2.82% [at 15.8 µM] (inactive). The activity change, negative = cytotoxic in [16] was -2.06% [at 15.8 µM] (inactive).

On to `O=C1Nc2ccc(Cl)cc2[C@@](C#CC2CC2)(C(F)(F)F)O1`, for which the Potency entry in test [1], in test [2], in test [3], in test [4], in test [5] and in test [7] was “inactive” in each case. The Potency entry in [11] and in test [16] was “inactive” each time. The Potency was 23.9 µM (active) in [10] and 21.3 µM (active) in test [13].

For the molecule `CC1(C)COCN1`, the Potency result in [1], in test [2], in [3], in test [5], in test [17] and in test [18] was “inactive” in each case. The Potency result in [14], in test [6], in [7], in test [8], in test [19] and in test [9] was “inactive” in each case. Besides, the Potency result in [10] and in [13] was “inactive” throughout. The molecule was called inactive in test [15]. In addition, the activity change, positive = activation in [20] was 5.19% (inactive).

Consider `CNCC[C@H](Oc1cccc2ccccc12)c1cccs1`, for which the Potency in test [1] was 21.1 µM (active); in test [2], 26.6 µM (active); in test [3], 29.8 µM (active); in [17], 33.5 µM (active); in test [9], 23.9 µM (active); in test [16] it was 23.9 µM (active). In test [13], the Potency is 23.9 µM (active). Also, the Potency entry in [4], in [18], in [14], in [7] and in test [11] was “inactive” each time. The call in test [15] was inactive. In addition, the activity change, positive = activation in test [20] is -62.1% [at 42.5 µM] (inactive).

On to `C[C@@H]1CC[C@H]2C(C)(C)[C@H]3C[C@@]12CC[C@@]3(C)O`, for which the Potency entry in test [1], in test [2], in test [3], in test [5], in test [18] and in test [6] was “inactive” throughout. Also, the Potency entry in test [7], in test [19], in [9], in test [10], in test [11] and in test [16] was “inactive” in each case. The Potency was 54.4 µM (active) in test [17], 54.4 µM (active) in test [14] and 38.8 µM (active) in test [12]. Also, in [15], the call was inactive. The activity change, positive = activation in [20] is -6.53% (inactive).

For `COc1cccc(O)c1`, the Potency entry in test [1], in [2], in [3], in test [4], in test [5] and in [7] was “inactive” in each case. Moreover, the Potency entry in test [8], in test [9], in [10], in test [11], in test [12] and in test [13] was “inactive” in each case.
